# Only some compounds are listed: those with a hit (about 21% of all), similar ones and a draw of the others.
# Pf growth 48h: inhibits P. falciparum growth in the first generation, 48 h | Potency, µM (series often up to 28.7 µM), usual class: inhibitors | 310,000 tested, 5.9% active | AID 504832 | P. falciparum luciferase growth in erythrocytes, 48 h; active means well fitted inhibition curve with a large enough effect; inconclusive means small, poorly fitted or top-dose-only effect, or another doubt; inactive means no such curve, though single readings can be large or run the other way
#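 Firefly luciferase activity from engineered P. falciparum reports growth; inhibitors lower the luminescent signal. Cultures contained 2% hematocrit erythrocytes at 0.1% final parasitemia.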
# Cycloheximide cs: counter-screen hit for Shiga toxin inhibitors, cycloheximide | cell reporter, cycloheximide protein synthesis inhibition counterscreen | max response, % | 300,000 tested, 12% active | AID 2314; in the data active means max response mostly above about 13%, no sharp cut-off; inactive means mostly below about 14%; further: read at 38.3 µM for the half of the compounds with a filed dose
# SARS PLP yeast: SARS-CoV PLP inhibition in yeast; S. cerevisiae expressing SARS-CoV PLpro, growth rescue; Potency, µM (doses to about 32.9 µM), hits mostly activators; 330,000 tested, 0.19% active; AID 485353; further: nearly all actives have a fitted effect of over 55% in size
# Shiga inhibitor: Shiga toxin inhibition | Vero cells, Shiga toxin protein synthesis inhibition reporter | inhibition, % at 38.7 µM | 290,000 tested, 9.2% active; in the data active means inhibition mostly above about 28%, no sharp cut-off; inactive means mostly below about 43%
# Pf growth 96h: P. falciparum growth inhibition at 96 hours. Potency, µM (titrated, usually from 28.7 µM), actives largely listed as inhibitors. 320,000 tested, 6.9% active. P. falciparum luciferase reporter growth, 96 h; active means well fitted inhibition curve with a large enough effect; inconclusive means small, poorly fitted or top-dose-only effect, or another doubt; inactive means no such curve, though single readings can be large or run the other way
#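 Infected RBCs, 2% Hct / 0.05% parasitemia final; luciferase-reporter P. falciparum; cpd 96 h, 37 C, 5% CO2; luciferase detection reagent; luminescence.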
# NS1 function inh: blocks influenza NS1 protein function. Potency, µM (series often up to 46.1 µM). AID 2326. 270,000 tested, 0.4% active; further: actives are rising curves; nearly all actives have a fitted effect of over 50% in size
#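 Read-out: OD600 growth recovery of NS1-expressing budding yeast. Cells grown overnight at 30C in -URA glucose medium, washed, resuspended and diluted 1:100 in 2% galactose assay medium, pH 6.0. Same strain lacking NS1 served as positive control.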
# Numbers stand for hits; . = inactive; ? = inconclusive; / = not tested or not shown; + = active, no number; ! = not confirmed by another sample. Unless noted, the call rests on the fitted dose curve.
SMILES,Pf growth 48h,Cycloheximide cs,SARS PLP yeast,Shiga inhibitor,Pf growth 96h,NS1 function inh
CN1C(=O)S/C(=C/c2ccc(OCc3cccc(C(=O)O)c3)cc2)C1=O,.,34.6,.,37.1,.,.
COc1cc(S(=O)(=O)NCc2ccccc2)ccc1F,.,.,.,.,/,.
O=c1c2ccccc2nc2n1CCS2,.,.,.,.,?,.
CCOC(=O)Cc1c(C)[nH]c(=S)[nH]c1=O,1.31µM,.,.,.,.,.
CC(=O)Nc1ccc(NC(=O)c2ccc(Cn3cc(Cl)cn3)cc2)cc1,.,.,.,.,?,.
COc1ccc(C2c3c(oc4ccc(F)cc4c3=O)C(=O)N2CCN2CCOCC2)cc1OC (stereo not drawn),/,/,/,/,/,.
COc1cc2c(cc1OC)CN(S(=O)(=O)c1ccccc1F)CC2,.,.,.,.,.,.
CCNc1nnc(-c2ccc(C)cc2)o1,.,42,.,107,.,.
COc1cccc(-c2nc(CCl)cs2)c1,.,37,.,57,.,/
CC(C)(C)OC(=O)C1C(=O)CC(C)(O)C(C(=O)OC(C)(C)C)C1c1cccnc1 (stereo not drawn),/,.,.,.,?,.
COc1cccc(NC(=O)CN(C)C(=O)c2ccc(-c3ccc(Cl)cc3)o2)c1,1.65µM,/,.,/,5.86µM,/
CCC[C@@H]1C[C@@H](C(=O)NC(C(C)Cl)[C@H]2O[C@H](SC)[C@H](O)[C@@H](O)[C@H]2O)N(C)C1 (stereo partly drawn),?,.,.,.,0.0033µM,.
O=C(OCC(=O)C12CC3CC(CC(C3)C1)C2)c1cccnc1Cl,.,20,.,.,.,.
CC(=O)Nc1cccc(NC(=O)Cc2nc(-c3ccccc3)sc2-c2ccc(C)cc2)c1,?,20,.,130,?,?
O=C(CSc1ncn[nH]1)Nc1ccc2c(c1)CCC2,.,20,.,.,.,.
Fc1cccc(CSc2nc3ccncc3[nH]2)c1,.,31.6,.,49.6,.,.
O=C(c1coc2ccc(O)cc12)C1CC1,.,25,.,58,8.3µM,.
Cc1nc2sccn2c(=O)c1S(=O)(=O)N1CCN(c2cccc(C(F)(F)F)c2)CC1,?,.,.,.,10µM,.
Cc1ccc(-c2ncccc2OC(=O)C23CC4CC(CC(C4)C2)C3)cc1,?,.,.,.,9.28µM,.
Cc1ccccc1-c1nnn(CC(=O)Nc2ccc3c(c2)OCCO3)n1,.,58,.,141,?,/
CCOC(=O)c1ccc(NC(=S)N2CCN(C(=O)C3CCCO3)CC2)cc1 (stereo not drawn),.,.,.,.,.,.
Cc1nn(CCC(=O)NNC(=S)NCC(C)C)c(C)c1Br,?,.,.,.,/,.
COc1ccc(CCc2nc(C)ccc2O)cc1,?,37.1,.,+!,.,.
Cc1ccccc1Cn1c(=O)c2c(nc3n2CCN3Cc2ccco2)n(C)c1=O,/,/,/,/,/,.
Cc1ccc(-c2csc3ncnc(N4CCN(c5ccccc5O)CC4)c23)cc1,9.3µM,.,.,.,10µM,.
SMILES,Pf growth 48h,Cycloheximide cs,SARS PLP yeast,Shiga inhibitor,Pf growth 96h,NS1 function inh
Cc1cccc(NC(=S)N/N=C/c2ccc3c(c2)OCO3)c1,.,49,?,+,.,?
COc1ccc(CNC(=O)CN2C(=O)NC3(CCCc4sccc43)C2=O)cc1OC (stereo not drawn),?,/,.,/,4.15µM,/
CCOc1ccc(N(CC(=O)NCc2ccccc2C)S(C)(=O)=O)cc1,.,41.7,.,68.3,.,.
CC(c1nc2ccccc2c(=O)[nH]1)N(C)c1ccc2ccccc2c1 (stereo not drawn),6.57µM,.,.,.,14.7µM,.
COc1ccc2c(CC(=O)NC3CCCc4ccccc43)coc2c1 (stereo not drawn),.,.,?,.,?,.
CCCCCC(=O)N/N=C(\C)c1ccc(NC(=O)c2ccco2)cc1,.,29.8,.,80.9,.,.
Cc1ccc(S(=O)(=O)CCC(=O)OC(C)C(=O)c2c(C)[nH]c3ccccc23)cc1 (stereo not drawn),.,.,.,.,.,.
CCc1ccc(N2CC(C(=O)Nc3ccc4c(c3)OCO4)CC2=O)cc1 (stereo not drawn),.,/,.,/,.,/
CC1(C)CC(C)(c2ccc(O)cc2O)N(c2cccc(Cl)c2)C(=S)N1 (stereo not drawn),4.15µM,.,.,.,?,.
O=C(COC(=O)c1sc2ccccc2c1Cl)NC1CCCCC1,.,20.0,.,.,.,.
CCCCn1nnnc1NCc1ccc(C)s1,.,.,.,.,.,.
CCN(c1ccc(NC(=O)CSc2ccc3c(c2)OCCO3)cc1)C(C)C,/,/,.,/,/,/
O=C(Nc1ccc(Br)cc1)c1csc(-c2ccncc2)n1,.,.,.,.,?,.
CCOC(=O)C1=C(C)N=C2SCCC(=O)N2[C@@H]1c1cccs1,10µM,.,.,.,.,.
COCCNC(=O)c1csc2c1CCCC2,.,.,.,.,?,.
C/C(CC(=O)NCc1ccccc1Cl)=N/NC(=O)c1ccccn1,.,25.5,.,79.3,.,.
COc1ccccc1C(=O)CC(=O)c1ccccc1,.,67.6,.,85.4,?,.
Cc1ccc(-c2nc3ccccc3[nH]2)cc1NC(=S)NC(=O)c1ccccc1Br,?,.,.,.,.,.
COc1ccc(Cl)cc1NC(=S)NNC(=O)c1cccnc1,?,.,.,.,?,/
CCn1cc(C2=NOC(C(=O)Nc3ccc4c(c3)OCO4)C2)c(C)n1 (stereo not drawn),?,.,.,.,0.52µM,.
COc1cccc(CNC(=O)c2nnn(CC(=O)Nc3cccc(C)c3)c2N)c1,.,.,.,.,?,.
Cc1ccccc1-n1c(=O)cc(NCC2CCCO2)[nH]c1=O (stereo not drawn),.,.,.,.,6.57µM,.
Cc1ccc(S(=O)(=O)Nc2nc3cc(C)c(C)cc3[nH]2)cc1,.,.,.,.,.,.
S=C(Nc1ccc2c(c1)OCCO2)Nc1ccc2c(c1)OCO2,.,56.9,.,119.8,.,/
Cc1ccc(N=Nc2c(O)[nH]c3ccc(F)cc23)cc1,.,50.5,.,67.4,.,.
CCOc1ccc(NC(=O)CN2CCN(CC(=O)Nc3ccc(N(C)C)cc3)CC2)cc1,.,25,.,81,.,.
COc1ccc(-n2nc(C(=O)NCC(=O)N3CCN(Cc4ccccc4)CC3)c3ccccc3c2=O)c(OC)c1,?,.,.,.,?,.
COC(=O)CS(=O)(=O)c1ccsc1C(=O)Nc1ccc(F)c(F)c1,.,.,.,.,?,/
CN1CCN(S(=O)(=O)c2ccc(Oc3ccc(F)c(Cl)c3)nc2)CC1,.,.,.,.,.,.
Cc1ccc(Cl)cc1NC(=O)c1ocnc1C,.,.,.,.,.,.

# Bioassay records (PubChem BioAssay)
